Measured values from ChEMBL document CHEMBL1201862, “PubChem BioAssay data set” (2004).
Among all 350,000 compounds or so, about 1,200 (0.34%) were called active. Roughly 3% stayed inconclusive and do not appear here. The calls are words filed in the database; no cut-off is given here. The full list was thinned out, with actives kept by preference.

Target: DNA repair nuclease/redox regulator APEX1 (Homo sapiens) (UniProt P27695)
Test: qHTS Assay for Inhibitors of the Human Apurinic/apyrimidinic Endonuclease 1 (APE1).
Assay type: functional

Sequence of DNA repair nuclease/redox regulator APEX1 (Homo sapiens) (P27695 whole entry): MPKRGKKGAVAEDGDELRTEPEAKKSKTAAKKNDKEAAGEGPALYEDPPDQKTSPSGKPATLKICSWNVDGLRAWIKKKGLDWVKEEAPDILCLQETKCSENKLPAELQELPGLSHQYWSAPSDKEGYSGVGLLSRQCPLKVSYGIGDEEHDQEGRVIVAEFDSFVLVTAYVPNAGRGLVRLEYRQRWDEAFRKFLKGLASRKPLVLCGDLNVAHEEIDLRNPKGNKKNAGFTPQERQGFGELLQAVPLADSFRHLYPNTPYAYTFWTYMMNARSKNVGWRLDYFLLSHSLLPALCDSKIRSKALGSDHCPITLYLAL

How did the Potency turn out when `O=C(Cn1c(=S)[nH]c2ccccc2c1=O)N1CCN(c2ccc(F)cc2)CC1` was run?
Its Potency is 794 µM (active).

Which Potency does the source give for `CC(=O)OCC(NC(=O)C(Cc1c[nH]c2ccccc12)NC(=O)OC(C)(C)C)C1OC(n2cc(C)c(=O)[nH]c2=O)C(OC(C)=O)C1OC(C)=O` (stereo not drawn) here?
Its Potency is “inactive”.

`O=C(O)c1cc(-c2ccc(F)cc2F)ccc1O` was tested. Which Potency did it give?
The Potency was “inactive”.
